Bioassay records (PubChem)
A selection: hits, their analogues and other compounds. The true share with any hit is near 0.65%.
AMA1-RON2 inh: inhibitors of Plasmodium falciparum AMA1-RON2 interaction. AlphaScreen AMA1-biotinylated RON2 peptide binding. Potency, µM (series often up to 58.2 µM), inactives show top-dose activity change, negative = inhibition, hits mostly inhibitors. 0.2% of 360,000 active; active = well fitted inhibition curve with a large enough effect; inconclusive = small, poorly fitted or top-dose-only effect; inactive = no such curve, though single readings can be large or run the other way;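 note: potency is the fitted concentration of half-maximal effect; 0% = vehicle wells and -100% = peptide control; nearly all actives have a fitted effect of over 45% in size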
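AMA1 (3D7) with his tag at 25 nM final met compounds first, then biotinylated RON2 peptide at 25 nM; detection used donor plus acceptor beads, 10 µg/mL apiece, read by AlphaScreen after 30 min at room temperature.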
NS1 inh: influenza NS1 inhibition; Potency, µM (doses to about 46.1 µM), inactives show top-dose activity, positive = more growth; 0.4% of 270,000 active; AID 2326; note: potency is the fitted concentration of half-maximal effect; actives are rising curves; nearly all actives have a fitted effect of over 50% in size
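Growth recovery, yeast-based: influenza A NS1 expressed in S. cerevisiae causes slow growth, and suppressors are detected by OD600. The parent strain without NS1 is used as positive control.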
SARS PLP yeast: inhibitors of SARS-CoV papain-like protease in yeast; 0.19% of 330,000 active; S. cerevisiae expressing SARS-CoV PLpro, growth rescue; Potency, µM (titrated, usually from 32.9 µM), inactives show at the highest dose activity, positive = growth rescue, actives largely listed as activators; note: potency is the fitted concentration of half-maximal effect; 0% is about no effect; nearly all actives have a fitted effect of over 55% in size
Flu NS1 inh: influenza NS1 function inhibition validation; shares compounds with NS1 inh; influenza NS1 function cell assay, 15-point titration; activity change, negative = inhibition, % at 32.9 µM; 1,400 tested, under 10 active; note: 0% is about no effect
PR8 titer: influenza NS1 inhibitors: inhibition of influenza A/PR/8/34 replication; 30% of 95 active; AID 504647; virus titer (log TCID50), log10 TCID50 at 5 µM; MDCK infected influenza A/PR/8/34, virus titer TCID50; stronger effect = lower value; shares compounds with NS1 inh; call rule not given here
Starred values were filed as active, the others as inactive; [ ] = remark or other dose. Unless noted, calls come from the whole dose curve.

How did CCOC(=O)Nc1ccc([N+](=O)[O-])cc1OC do in these assays?
AMA1-RON2 inh: -12%

How did O=C1CSCN1c1ccc(Cl)c(Cl)c1 do in these assays?
AMA1-RON2 inh: -4%; NS1 inh: -2%

How did Cc1ccc(Cn2c(SCC(=O)N3CC(=O)Nc4ccccc43)nc3ccccc3c2=O)cc1 do in these assays?
AMA1-RON2 inh: 10%; NS1 inh: 13µM*; SARS PLP yeast: 13%; Flu NS1 inh: 6

How did COC(=O)Cc1[nH]nc2c1C(c1ccc(O)c(OC)c1)C(C#N)=C(N)O2 (configuration not stated) do in these assays?
AMA1-RON2 inh: 41%; NS1 inh: 10µM*; SARS PLP yeast: 2%; Flu NS1 inh: inconclusive

Results for COC(=O)c1ccc(NC(=O)CN2CCN(CCO)CC2)cc1 ?
AMA1-RON2 inh: -11%; NS1 inh: -2%; SARS PLP yeast: 6%

Results for CN(C)S(=O)(=O)c1ccc(NC(=O)CSc2nc3ccccc3n2-c2ccccc2)cc1 ?
AMA1-RON2 inh: -17%; NS1 inh: 10µM*; SARS PLP yeast: -3%; Flu NS1 inh: 5

What do the screens show for `CCOC(=O)c1ccc(C(=O)OCC)c(NC(=S)Nc2ccc([N+](=O)[O-])cc2OC)c1`?
AMA1-RON2 inh: 32%[11.6 µM]; NS1 inh: 5µM*; SARS PLP yeast: -16%; Flu NS1 inh: inconclusive

Results for C=C1C(=O)O[C@@H]2C[C@@H](C)[C@@H]3C=CC(=O)[C@@]3(C)[C@@H](O)[C@H]12 ?
AMA1-RON2 inh: 10%; NS1 inh: inconclusive; SARS PLP yeast: 0%

What do the screens show for `C=CCNC(=O)C1CC(=O)N(c2ccc(OCC(=O)Nc3ccc(C)cc3)cc2)C1` (configuration not stated)?
AMA1-RON2 inh: -2%; NS1 inh: 4%; SARS PLP yeast: -2%

What do the screens show for `Nc1nn(-c2cccc(F)n2)cc1-c1ccccc1`?
AMA1-RON2 inh: -27%; NS1 inh: 0%; SARS PLP yeast: -1%

Results for Cc1ccccc1N1C(=O)NC(=O)/C(=C\c2ccc3c(c2)CCCN3Cc2ccccc2)C1=O ?
AMA1-RON2 inh: -15%; NS1 inh: inconclusive; SARS PLP yeast: 3%; Flu NS1 inh: -31

Results for Cc1ccc(-c2ccc(/C=N/NC(=O)Cc3nnc(N)s3)o2)cc1Cl ?
AMA1-RON2 inh: 57%; NS1 inh: inconclusive; SARS PLP yeast: 1%; Flu NS1 inh: 28

How did CCC1CCCN1Cn1cnc2c([nH]c3ccc(C)cc32)c1=O (configuration not stated) do in these assays?
AMA1-RON2 inh: 10%; NS1 inh: inconclusive; SARS PLP yeast: 4%; Flu NS1 inh: -23

Results for CCc1ccc(NC(=O)C(C)OC(=O)c2cccc(S(=O)(=O)N3CCc4ccccc4C3)c2)cc1 (configuration not stated) ?
AMA1-RON2 inh: -15%; NS1 inh: 14µM*; SARS PLP yeast: -12%; Flu NS1 inh: -19

How did COc1ccc(N(C)S(=O)(=O)c2cccc(C(=O)OC(C(=O)Nc3cc(C)cc(C)c3)c3ccccc3)c2)cc1 (configuration not stated) do in these assays?
AMA1-RON2 inh: 4%; NS1 inh: 8.9µM*; SARS PLP yeast: 21%; Flu NS1 inh: 26

What do the screens show for `O=C(O)CCCNc1cc(N2CCN(C(=O)c3ccco3)CC2)c2noc3c2c1C(=O)c1ccccc1-3`?
AMA1-RON2 inh: -27%; NS1 inh: 22%; SARS PLP yeast: -14%

How did CCOC(=O)c1c(C)[nH]c(N=Nc2ccc(C)cc2)c1C do in these assays?
AMA1-RON2 inh: -25%; NS1 inh: 5%; SARS PLP yeast: -6%

What do the screens show for `CN1c2ccccc2N(C)C1(C)c1ccccc1`?
AMA1-RON2 inh: inconclusive; NS1 inh: inconclusive; SARS PLP yeast: -24%

What do the screens show for `CC(=O)Nc1ccc(NC(=O)CSc2nc3ccccc3c(=O)n2CCCN2CCOCC2)cc1`?
AMA1-RON2 inh: -11%; SARS PLP yeast: -5%

What do the screens show for `CN1CCCN(C(=O)CNC(=O)c2ccccc2F)CC1`?
AMA1-RON2 inh: 30%[11.6 µM]; SARS PLP yeast: inconclusive

What do the screens show for `COc1cc(/C=N\Nc2nc3ccccc3[nH]2)cc(OC)c1OC`?
AMA1-RON2 inh: 0%; NS1 inh: 2.8µM*; SARS PLP yeast: 5%; Flu NS1 inh: -9

Results for Cc1cc(NC(=O)CSc2nc(C)c(C)n2CC(C)C)no1 ?
AMA1-RON2 inh: 66%; SARS PLP yeast: -3%

What do the screens show for `N#CC(C#N)=Cc1ccccc1OCc1ccccc1`?
NS1 inh: -51%; SARS PLP yeast: -3%

Results for NC(=O)NC(=O)COC(=O)c1ccc(Cl)c(S(=O)(=O)N(Cc2ccccc2)c2ccc(Cl)cc2)c1 ?
AMA1-RON2 inh: 17%[11.6 µM]; NS1 inh: 11µM*; SARS PLP yeast: -20%; Flu NS1 inh: -20

Results for Cc1ccc2c(c1)-c1c(ssc1=S)C(C)(C)N2C(=O)CSC1=NCCS1 ?
AMA1-RON2 inh: inconclusive; NS1 inh: 29%; SARS PLP yeast: 8%

What do the screens show for `CCC1(c2ccccc2)NC(=O)N(CC(=O)NC2CCCCCC2)C1=O` (configuration not stated)?
AMA1-RON2 inh: 4%; SARS PLP yeast: 4%

Results for COCCn1nnnc1C(c1cc2ccc(OC)cc2[nH]c1=O)N1CCN(C2CCCCC2)CC1 (configuration not stated) ?
AMA1-RON2 inh: -6%; NS1 inh: 4.5µM*; SARS PLP yeast: 2%; Flu NS1 inh: -13; PR8 titer: 7.5*

How did O=C(Cc1c(Cl)cccc1Cl)OCC(=O)N1CCN(C(=O)c2ccco2)CC1 do in these assays?
AMA1-RON2 inh: 8%; NS1 inh: 1%; SARS PLP yeast: 2%

Results for Cc1cc(C)nc(SCc2nnc(SCC(=O)Nc3nc(-c4ccccc4)cs3)n2C)n1 ?
AMA1-RON2 inh: 19%; NS1 inh: 18%; SARS PLP yeast: inconclusive

What do the screens show for `NC1=C(O)C(=O)[C@H](c2c[nH]c3ccc(OCc4ccccc4)cc23)O1`?
NS1 inh: -6%

How did Cn1ccc2c(N(c3ccccc3)C3CCCCC3)cc3c(c21)C1CCC3O1 (configuration not stated) do in these assays?
AMA1-RON2 inh: -1%

Results for Cc1nnc(NC(=O)CN2CCN(Cc3ccc(F)cc3Cl)CC2)s1 ?
AMA1-RON2 inh: 62%; NS1 inh: 14%; SARS PLP yeast: 5%

Results for O=C(N/N=C/c1c[nH]c2ccccc12)c1cc(-c2ccc(-c3ccccc3)cc2)n[nH]1 ?
AMA1-RON2 inh: 45%; NS1 inh: 24%; SARS PLP yeast: -2%

What do the screens show for `COc1cc(C2C=C(C34CC5CC(CC(C5)C3)C4)NC(=S)N2)cc(OC)c1OC` (configuration not stated)?
AMA1-RON2 inh: 48%; NS1 inh: 7%; SARS PLP yeast: 12%

What do the screens show for `CCCCCC/C=N/Nc1nnc(Cc2ccc(OC)c(OC)c2)c(=O)[nH]1`?
AMA1-RON2 inh: -85%; NS1 inh: 4%; SARS PLP yeast: 0%

How did O=C1OCCN1C(=O)[C@H]1[C@H](c2ccc([N+](=O)[O-])cc2)C(c2cccc(Cl)c2)=NN1c1ccccc1 do in these assays?
AMA1-RON2 inh: -18%; NS1 inh: 22µM*; SARS PLP yeast: 5%; Flu NS1 inh: 28
